Assay results published in PubChem BioAssay.

test: probe aNOTCH2 binding on compound microarray – biochemical, small-molecule microarray, 635/667 nm fluorescence, primary screen (AID 1121); details: higher = more signal;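 also: score merges feature fluorescence read at 667 nm with its signal to noise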

Row | Compound | composite z-score
1 | CCC1=C2CN(Cc3ccccc3Br)[C@@H]([C@@H](O)Cc3ccccc3)C2C=CCC1 (stereo partly specified) | -0.123
2 | C=CCc1cccc([C@H]2N[C@H](C(=O)O)CC[C@@H]2C)c1 | -0.157
3 | COC(=O)C1=CC(c2ccc(CO)cc2)=CC(c2cccs2)N(Cc2cccc(OC(F)(F)F)c2)C=C1C(=O)OC (stereo unspecified) | -0.101
4 | C=C(CCCC)C(=O)CC[C@@H](OC(=O)c1cccnc1)c1cccc(OCCO)c1 | -0.148
5 | CO[C@H]1COC(=O)[C@H](Cc2ccccc2)NC(=O)CC=C[C@@H](C)[C@H](OC)COC(=O)CC=C[C@@H]1C | -0.0211
6 | COCCOC(=O)N1C(=O)[C@@]2(c3cc(C#CCC(C(=O)OC)C(=O)OC)ccc31)[C@H](C(=O)N1CCN(c3ncccn3)CC1)[C@H]1C(=O)O[C@H](c3ccccc3)[C@H](c3ccccc3)N1[C@@H]2c1ccc(O)cc1 | -0.0956
7 | CCCC=C(CCC)[C@@H](NS(=O)(=O)c1cccc(C(F)(F)F)c1)c1ccc(C(=O)OC)cc1 | 1.06
8 | NC(=O)[C@H]1[C@@H]2C(=O)O[C@@H](c3ccccc3)[C@@H](c3ccccc3)N2[C@@H](c2ccc(O)cc2)[C@]12C(=O)Nc1ccc(C#CCCO)cc12 | -0.0645
9 | O=C(O)[C@@H]1Cc2c([nH]c3ccccc23)[C@@H](c2ccccc2)N1 | -0.0148
10 | COc1cc2c(cc1OC)CN(C(=O)[C@@H]1[C@H]3C(=O)O[C@H](c4ccccc4)[C@H](c4ccccc4)N3[C@H](c3ccccc3OCCO)[C@@]13C(=O)Nc1ccccc13)CC2 | -0.112
11 | CCCC=C(CCC)[C@@H](NS(=O)(=O)c1ccc(-c2ccccc2)cc1)c1ccc(C(=O)OC)cc1 | -0.0651
